# Experimental data published in PubChem BioAssay (NCI).
# The panel holds about 83,000 compounds, 20% with a hit somewhere; the sample as a whole holds those more often.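 Testing used 96-well plates and a 48-hour single-concentration exposure. Example: -40 means 40% of the starting cells died.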 A number with no mark means an inactive call. Calls of active or inactive are those of the source. The calls were made as follows: active = growth percent below 10; inactive = the rest.
# Legend:
# Assay in all cases: NCI-60 one-dose screen, 48 h (100 = growth as untreated, 0 = no growth, -100 = all killed)
# Settings in all cases: 10 µM unless noted
# EKVX NSCLC = test system: EKVX NSCLC
# SN12C renal = test system: SN12C renal
# UO-31 renal = test system: UO-31 renal
# TK-10 renal = test system: TK-10 renal
# ACHN renal = test system: ACHN renal
# CAKI-1 renal = test system: CAKI-1 renal
# A498 renal = test system: A498 renal
# CCRF-CEM leukemia = test system: CCRF-CEM leukemia
# MOLT-4 leukemia = test system: MOLT-4 leukemia
# SR leukemia = test system: SR leukemia
# RPMI-8226 leukemia = test system: RPMI-8226 leukemia
# OVCAR-8 ovarian = test system: OVCAR-8 ovarian
# OVCAR-5 ovarian = test system: OVCAR-5 ovarian
# OVCAR-4 ovarian = test system: OVCAR-4 ovarian
# SK-OV-3 ovarian = test system: SK-OV-3 ovarian
# OVCAR-3 ovarian = test system: OVCAR-3 ovarian
# HS 578T breast = test system: HS 578T breast
# NCI/ADR-RES ovarian = test system: NCI/ADR-RES ovarian
# T-47D breast = test system: T-47D breast
# IGROV1 ovarian = test system: IGROV1 ovarian
SMILES,growth (EKVX NSCLC),growth (SN12C renal),growth (UO-31 renal),growth (TK-10 renal),growth (ACHN renal),growth (CAKI-1 renal),growth (A498 renal),growth (CCRF-CEM leukemia),growth (MOLT-4 leukemia),growth (SR leukemia),growth (RPMI-8226 leukemia),growth (OVCAR-8 ovarian),growth (OVCAR-5 ovarian),growth (OVCAR-4 ovarian),growth (SK-OV-3 ovarian),growth (OVCAR-3 ovarian),growth (HS 578T breast),growth (NCI/ADR-RES ovarian),growth (T-47D breast),growth (IGROV1 ovarian)
CCC(CCC(C)C1CCC2C3CC=C4CC(O)CCC4(C)C3CCC12C)C(C)C (centres undefined) (tested in a mixture with another compound),115%,84.4%,93.6%,139%,88%,108%,104%,60%,70.6%,101%,81.4%,89.9%,103%,93.7%,127%,103%,87.3%,59.6%,95.3%,–
C[n+]1ccc(Nc2ccc(NC(=O)c3ccc(Nc4cc[n+](C)c5ccc(N)cc45)cc3)cc2)cc1,93.9%,88.4%,75.7%,108%,100%,94.5%,93.9%,98%,97.5%,93.2%,68.1%,94.8%,90.6%,103%,99.1%,115%,108%,99.4%,102%,–
CC(=O)Nc1ccc2c(c1)Cc1c(F)c(F)c(F)c(F)c1-2,70.3%,90.2%,58.1%,84.7%,87.5%,86.6%,69.1%,58.9%,99.4%,52%,22.5%,79.6%,44.1%,85.7%,113%,105%,96.6%,-39.9% (active),85.6%,–
O=C(O)C(=O)O,103%,106%,100%,93.3%,91.9%,99.2%,92.9%,102%,138%,136%,94.4%,75.8%,56.8%,99.8%,95.7%,114%,100%,-36.5% (active),94.4%,–
S=C(c1ccccc1)N1CCN(c2cccc(Cl)c2)CC1,99.5%,100%,93.2%,110%,104%,88.7%,64.6%,84.1%,85.2%,82.4%,86.9%,102%,97.2%,120%,103%,–,–,103%,96.9%,107%
O=C(Nc1ncc([N+](=O)[O-])s1)c1cccc([N+](=O)[O-])c1,37.9%,51.1%,63.4%,23.4%,59%,40.4%,5.48% (active),33%,27.8%,39.3%,-6.2% (active),43.1%,87.6%,40.5%,64.1%,21.3%,49.2%,39.9%,24.7%,–
COc1cc2c(c(OC)c1OC)CCc1cnoc1-2,112%,106%,94.5%,111%,95.1%,105%,100%,111%,127%,166%,98.1%,102%,91.9%,95%,109%,116%,106%,94.3%,97.7%,–
CCOC(=O)/C=C(/C)Sc1cc(O)c2ccccc2c1O,44.8%,-68.3% (active),-5.64% (active),105%,25.2%,46.1%,124%,38.4%,33%,17.1%,40.7%,24.3%,93%,51.1%,6.27% (active),13.4%,-28.2% (active),21.6%,36.8%,–
COc1ccc2c(c1)/C(=C\c1c[nH]c3ccc(F)cc13)C(=O)N2,64.8%,82.2%,57.8%,96.2%,52.7%,56.7%,68.9%,78.9%,50.6%,46.4%,61.5%,81.9%,100%,65.1%,93.4%,–,99.9%,85.2%,42.8%,69.5%
COC(=O)CCC1=C(CC(=O)OC)C(C)=N/C1=C\c1[nH]c(-c2ccc[nH]2)cc1OC,61.5%,38.7%,-25.3% (active),28.3%,15.5%,24.7%,72.1%,2.36% (active),-6.53% (active),-24.6% (active),-42.3% (active),9.85% (active),65%,–,64.6%,17.4%,52.2%,17.5%,40.1%,42.1%
COc1ccc(-c2c(N)noc2-c2cc(OC)c3c(c2)OCCO3)cc1,37.1%,30.8%,41%,77.8%,22.3%,45.4%,2.33% (active),13.4%,10.3%,11.6%,16%,24.3%,36.5%,–,8.57% (active),-24.2% (active),25.9%,-5.69% (active),63.7%,24.8%
COc1cc(OC)c2cc(C(=O)O)c(=O)oc2c1,98.2%,108%,80.7%,90.6%,107%,85.9%,102%,113%,74.9%,115%,43%,94.4%,106%,130%,99.9%,–,134%,112%,99.4%,55.2%
CN(CC(=O)N(Cc1ccc(C2CCCCC2)cc1)c1ccc(C(=O)O)cc1)S(=O)(=O)c1c(F)c(F)c(F)c(F)c1F,92.1%,19%,81.2%,102%,68.7%,89.9%,93.4%,-28.2% (active),-15.9% (active),-22.1% (active),11.3%,6.02% (active),116%,83.8%,106%,–,18.5%,87.7%,-6.87% (active),-24.8% (active)
COc1ccccc1[C@H]1c2[nH]c3ccccc3c2C[C@H]2C(=O)N(CCCCCCC(=O)NO)CC(=O)N12,74.7%,56.9%,44.7%,48.2%,35.1%,55.5%,31.9%,5.22% (active),11%,19.3%,-1.71% (active),36.9%,26.4%,–,61.7%,48.2%,53.6%,72.4%,18.2%,41.1%
CSc1ccc2c(c1)N(CCC1CCCCN1C)c1ccccc1S2 (centres undefined),67.5%,48%,28.2%,66.4%,25.8%,32.9%,84%,35.3%,40.5%,14.2%,26.3%,69.9%,–,64%,81%,92.3%,47.6%,65.6%,–,36.4%
CCN(CC)c1ccc(N=Nc2cc(Cl)ccc2Cl)c(NC(=O)CCC(=O)O)c1,79.7%,91.4%,60.9%,121%,88.8%,93.4%,80.1%,103%,95.1%,98.4%,97.6%,89.2%,92.5%,–,97.5%,–,95.1%,95.5%,90.2%,92.2%
Nc1ccc(S(=O)(=O)Nc2ncccn2)cc1,103%,103%,94.5%,114%,98.6%,103%,113%,101%,106%,103%,112%,102%,–,112%,116%,115%,133%,105%,–,116%
